This passage reports binding signal results from PMC7862700, “An all-to-all approach to the identification of sequence-specific readers for epigenetic DNA modifications on cytosine”.

Common to all, as to experiment: DAPPL (digital affinity profiling via proximity ligation, sequencing); 10 mM Tris-HCl pH 7.5, 50 mM NaCl, 1 mM DTT, 4% glycerol, room temperature, 30 min; GST-TFs on glutathione beads, 16-mer random dsDNA library, 0.1% formaldehyde crosslink after washing; high values mean tight binding
One assay concerns the target T1, FEV (Homo sapiens, UniProt Q99581 1-238).
T1 sequence: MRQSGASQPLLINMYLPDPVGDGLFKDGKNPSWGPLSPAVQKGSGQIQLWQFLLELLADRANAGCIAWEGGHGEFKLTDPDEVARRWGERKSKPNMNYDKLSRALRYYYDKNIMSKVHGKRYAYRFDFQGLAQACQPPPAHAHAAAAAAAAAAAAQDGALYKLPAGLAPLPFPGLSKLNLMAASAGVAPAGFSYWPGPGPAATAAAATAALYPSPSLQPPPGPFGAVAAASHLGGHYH
As to conditions: protein: recombinant; tags: N-terminal GST; dsDNA, one strand shown. An outline of the steps: (§1)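 Binding signal is given per hexamer as its read frequency for a factor divided by its frequency in the tag-only sample. GST-fused human transcription factors were expressed in yeast, captured on glutathione beads, barcoded with DNA and pooled with that sample, then incubated with 200 nmole of a 16-mer random double-stranded DNA library in Tris/NaCl/DTT/glycerol buffer for 30 min at room temperature. The pools were then washed, crosslinked, proximity-ligated, amplified by PCR and sequenced on an Illumina NextSeq500.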

A further assay addresses ETV5 (Homo sapiens, UniProt P41161 1-510). The note with it: protein: recombinant; tags: N-terminal GST; dsDNA, one strand shown. A digest of the protocol:
as §1

The target in a further assay is HSF1 (Homo sapiens, UniProt Q00613 1-529). As to conditions: protein: recombinant; tags: N-terminal GST; chain copies: 3; dsDNA, one strand shown. An outline of the steps: as §1
Chain of HSF1 (Q00613 whole entry): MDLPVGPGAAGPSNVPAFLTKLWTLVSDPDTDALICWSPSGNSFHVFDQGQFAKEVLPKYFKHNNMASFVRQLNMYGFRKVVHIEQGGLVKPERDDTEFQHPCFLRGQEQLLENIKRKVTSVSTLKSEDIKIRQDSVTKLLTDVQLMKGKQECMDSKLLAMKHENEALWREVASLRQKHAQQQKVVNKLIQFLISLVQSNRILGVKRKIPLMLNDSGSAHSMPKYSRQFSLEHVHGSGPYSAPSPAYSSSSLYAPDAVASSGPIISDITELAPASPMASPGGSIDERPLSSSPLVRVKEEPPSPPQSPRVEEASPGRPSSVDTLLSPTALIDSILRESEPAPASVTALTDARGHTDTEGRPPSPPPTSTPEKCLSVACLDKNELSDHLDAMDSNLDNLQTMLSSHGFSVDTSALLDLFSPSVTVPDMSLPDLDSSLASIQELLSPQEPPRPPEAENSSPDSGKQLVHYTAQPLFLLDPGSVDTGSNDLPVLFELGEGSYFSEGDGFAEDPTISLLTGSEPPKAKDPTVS
The next assay concerns the target T2, SPIC (Homo sapiens, UniProt Q8N5J4 1-248).
T2 sequence: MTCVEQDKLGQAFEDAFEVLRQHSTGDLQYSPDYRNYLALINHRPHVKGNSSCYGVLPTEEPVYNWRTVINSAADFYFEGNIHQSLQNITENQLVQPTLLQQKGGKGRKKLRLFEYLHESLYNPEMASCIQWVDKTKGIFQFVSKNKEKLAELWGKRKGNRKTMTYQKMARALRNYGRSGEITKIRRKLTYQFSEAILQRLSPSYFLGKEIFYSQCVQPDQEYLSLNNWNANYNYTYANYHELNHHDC
The note with it: protein: recombinant; tags: N-terminal GST; dsDNA, one strand shown. A digest of the protocol:
as §1

For another assay, the target named is ELF4 (Homo sapiens, UniProt Q99607 1-663). As to conditions: protein: recombinant; tags: N-terminal GST; dsDNA, one strand shown. A digest of the protocol: as §1
Chain of ELF4 (Q99607 whole entry): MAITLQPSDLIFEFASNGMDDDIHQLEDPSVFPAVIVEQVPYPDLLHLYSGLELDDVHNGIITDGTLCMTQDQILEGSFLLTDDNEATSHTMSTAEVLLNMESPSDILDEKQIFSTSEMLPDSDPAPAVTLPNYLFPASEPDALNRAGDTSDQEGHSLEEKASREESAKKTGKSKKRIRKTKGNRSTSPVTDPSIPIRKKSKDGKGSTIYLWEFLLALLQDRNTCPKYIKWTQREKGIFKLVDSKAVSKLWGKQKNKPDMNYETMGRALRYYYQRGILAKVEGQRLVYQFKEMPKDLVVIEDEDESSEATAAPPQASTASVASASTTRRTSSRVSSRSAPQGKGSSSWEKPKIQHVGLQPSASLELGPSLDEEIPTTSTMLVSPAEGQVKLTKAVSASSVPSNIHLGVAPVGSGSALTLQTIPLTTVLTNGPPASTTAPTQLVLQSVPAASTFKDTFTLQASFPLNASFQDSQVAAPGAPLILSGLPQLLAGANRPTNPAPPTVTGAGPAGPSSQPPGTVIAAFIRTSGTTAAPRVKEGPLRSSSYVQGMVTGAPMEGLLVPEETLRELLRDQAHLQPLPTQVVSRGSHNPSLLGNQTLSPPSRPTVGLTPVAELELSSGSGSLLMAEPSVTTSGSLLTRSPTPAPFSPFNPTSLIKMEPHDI
The next assay has as its target T3, ELK4 (Homo sapiens, UniProt P28324-2 1-405).
T3 sequence: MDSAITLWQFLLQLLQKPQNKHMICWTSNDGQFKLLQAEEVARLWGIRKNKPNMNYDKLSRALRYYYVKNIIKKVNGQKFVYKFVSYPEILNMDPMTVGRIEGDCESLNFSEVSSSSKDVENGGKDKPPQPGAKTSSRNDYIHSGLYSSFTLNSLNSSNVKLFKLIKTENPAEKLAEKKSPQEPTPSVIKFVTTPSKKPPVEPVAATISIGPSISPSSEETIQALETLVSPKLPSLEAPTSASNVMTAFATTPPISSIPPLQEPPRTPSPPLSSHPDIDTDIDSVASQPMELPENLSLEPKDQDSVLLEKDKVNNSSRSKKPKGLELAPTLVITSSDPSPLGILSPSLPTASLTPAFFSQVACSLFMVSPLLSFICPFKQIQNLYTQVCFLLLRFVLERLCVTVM
As to conditions: protein: recombinant; tags: N-terminal GST; dsDNA, one strand shown. An outline of the steps: as §1

Another assay addresses T4, ETV2 (Homo sapiens, UniProt O00321 1-342).
T4 sequence: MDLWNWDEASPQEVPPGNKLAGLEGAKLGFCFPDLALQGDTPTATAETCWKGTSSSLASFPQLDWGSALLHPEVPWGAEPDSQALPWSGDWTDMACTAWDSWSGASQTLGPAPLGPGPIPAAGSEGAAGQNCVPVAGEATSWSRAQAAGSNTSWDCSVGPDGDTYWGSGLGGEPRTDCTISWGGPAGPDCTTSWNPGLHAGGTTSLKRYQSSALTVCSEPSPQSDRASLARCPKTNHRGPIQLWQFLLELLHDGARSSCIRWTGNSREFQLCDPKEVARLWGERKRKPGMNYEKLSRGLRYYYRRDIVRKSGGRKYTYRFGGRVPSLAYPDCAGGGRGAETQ
The note with it: protein: recombinant; tags: N-terminal GST; dsDNA, one strand shown. An outline of the steps: as §1

In the next assay the target is T5, ELF3 (Homo sapiens, UniProt P78545 1-371).
T5 sequence: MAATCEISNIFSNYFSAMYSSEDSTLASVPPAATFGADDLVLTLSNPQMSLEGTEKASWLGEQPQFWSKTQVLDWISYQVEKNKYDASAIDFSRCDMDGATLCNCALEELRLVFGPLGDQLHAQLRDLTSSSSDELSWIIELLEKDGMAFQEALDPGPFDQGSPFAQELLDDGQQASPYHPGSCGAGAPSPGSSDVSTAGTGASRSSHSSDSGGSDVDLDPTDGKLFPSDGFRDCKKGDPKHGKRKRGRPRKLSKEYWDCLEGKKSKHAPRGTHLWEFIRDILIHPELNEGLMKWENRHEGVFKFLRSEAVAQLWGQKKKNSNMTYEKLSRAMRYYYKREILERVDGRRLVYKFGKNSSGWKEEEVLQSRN
As to conditions: protein: recombinant; tags: N-terminal GST; dsDNA, one strand shown. An outline of the steps:
as §1

Another assay deals with CRX (Homo sapiens, UniProt O43186 1-299). The note with it: protein: recombinant; tags: N-terminal GST; dsDNA, one strand shown. A digest of the protocol:
as §1

The target in another assay is ETV1 (Homo sapiens, UniProt P50549 1-477). As to conditions: protein: recombinant; tags: N-terminal GST; dsDNA, one strand shown. An outline of the steps: as §1
Chain of ETV1 (P50549 whole entry): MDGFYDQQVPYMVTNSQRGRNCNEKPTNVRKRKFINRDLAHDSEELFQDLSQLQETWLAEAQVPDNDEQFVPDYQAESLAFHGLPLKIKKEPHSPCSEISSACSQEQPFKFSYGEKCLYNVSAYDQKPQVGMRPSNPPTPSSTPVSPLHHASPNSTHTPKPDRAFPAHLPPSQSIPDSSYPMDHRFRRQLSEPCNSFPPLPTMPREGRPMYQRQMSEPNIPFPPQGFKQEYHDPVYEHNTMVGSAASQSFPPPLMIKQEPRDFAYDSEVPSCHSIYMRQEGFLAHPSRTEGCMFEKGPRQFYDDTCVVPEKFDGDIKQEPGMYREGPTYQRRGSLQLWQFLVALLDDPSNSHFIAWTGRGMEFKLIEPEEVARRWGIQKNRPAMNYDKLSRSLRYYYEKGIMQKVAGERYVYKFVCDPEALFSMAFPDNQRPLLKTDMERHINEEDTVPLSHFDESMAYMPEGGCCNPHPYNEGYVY
Another assay deals with T6, ERF (Homo sapiens, UniProt P50548 1-548).
T6 sequence: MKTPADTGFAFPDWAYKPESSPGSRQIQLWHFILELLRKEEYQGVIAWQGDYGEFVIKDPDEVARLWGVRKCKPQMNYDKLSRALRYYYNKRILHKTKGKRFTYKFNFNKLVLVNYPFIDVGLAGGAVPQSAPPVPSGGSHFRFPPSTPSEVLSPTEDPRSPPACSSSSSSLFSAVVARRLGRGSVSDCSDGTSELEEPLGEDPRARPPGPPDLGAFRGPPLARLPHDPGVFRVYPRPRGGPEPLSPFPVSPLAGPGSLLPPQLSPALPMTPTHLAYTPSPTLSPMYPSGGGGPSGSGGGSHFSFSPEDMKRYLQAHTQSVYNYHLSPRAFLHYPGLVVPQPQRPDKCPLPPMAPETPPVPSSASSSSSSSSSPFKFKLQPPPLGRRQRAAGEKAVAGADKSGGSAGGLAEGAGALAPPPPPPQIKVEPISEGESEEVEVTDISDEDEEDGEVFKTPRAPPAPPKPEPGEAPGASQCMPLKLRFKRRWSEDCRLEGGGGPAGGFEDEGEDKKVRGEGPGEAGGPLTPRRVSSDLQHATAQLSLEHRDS
As to conditions: protein: recombinant; tags: N-terminal GST; dsDNA, one strand shown. An outline of the steps: as §1

For a further assay, the target named is T7, ETV3L (Homo sapiens, UniProt Q6ZN32 1-361).
T7 sequence: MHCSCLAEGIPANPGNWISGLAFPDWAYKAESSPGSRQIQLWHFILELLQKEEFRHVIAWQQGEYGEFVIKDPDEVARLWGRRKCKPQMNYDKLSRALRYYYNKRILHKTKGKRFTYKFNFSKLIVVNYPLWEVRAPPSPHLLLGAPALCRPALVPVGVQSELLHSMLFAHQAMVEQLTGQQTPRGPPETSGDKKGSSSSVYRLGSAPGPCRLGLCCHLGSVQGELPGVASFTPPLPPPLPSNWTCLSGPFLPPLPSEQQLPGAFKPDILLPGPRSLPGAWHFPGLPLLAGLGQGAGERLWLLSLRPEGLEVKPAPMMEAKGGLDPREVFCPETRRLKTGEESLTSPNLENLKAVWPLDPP
As to conditions: protein: recombinant; tags: N-terminal GST; dsDNA, one strand shown. A digest of the protocol: as §1

In the next assay the target is T8, ETS2 (Homo sapiens, UniProt P15036 1-469).
T8 sequence: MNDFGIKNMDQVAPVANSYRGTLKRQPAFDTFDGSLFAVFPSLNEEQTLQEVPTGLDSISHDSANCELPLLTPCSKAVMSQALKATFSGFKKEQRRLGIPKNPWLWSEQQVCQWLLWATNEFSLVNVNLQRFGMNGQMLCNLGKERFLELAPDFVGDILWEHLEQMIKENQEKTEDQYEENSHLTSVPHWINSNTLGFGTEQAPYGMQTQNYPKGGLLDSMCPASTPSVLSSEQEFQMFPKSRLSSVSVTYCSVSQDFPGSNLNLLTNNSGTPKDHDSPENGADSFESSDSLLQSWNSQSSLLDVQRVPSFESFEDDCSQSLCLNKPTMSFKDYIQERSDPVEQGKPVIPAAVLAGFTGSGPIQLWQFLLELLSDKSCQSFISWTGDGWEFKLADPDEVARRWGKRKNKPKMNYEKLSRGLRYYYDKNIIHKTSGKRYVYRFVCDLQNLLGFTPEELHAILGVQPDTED
The note with it: protein: recombinant; tags: N-terminal GST; dsDNA, one strand shown. An outline of the steps:
as §1

In a further assay the target is T9, SPDEF (Homo sapiens, UniProt O95238 1-335).
T9 sequence: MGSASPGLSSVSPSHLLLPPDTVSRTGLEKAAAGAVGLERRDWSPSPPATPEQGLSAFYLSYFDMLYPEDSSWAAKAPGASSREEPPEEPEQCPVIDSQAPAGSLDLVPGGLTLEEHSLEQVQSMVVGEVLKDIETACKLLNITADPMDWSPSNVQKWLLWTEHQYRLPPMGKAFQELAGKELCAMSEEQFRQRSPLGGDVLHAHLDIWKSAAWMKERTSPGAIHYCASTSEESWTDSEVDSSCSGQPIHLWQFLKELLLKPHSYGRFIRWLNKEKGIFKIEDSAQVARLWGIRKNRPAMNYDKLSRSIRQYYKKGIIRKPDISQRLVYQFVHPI
The note with it: protein: recombinant; tags: N-terminal GST; dsDNA, one strand shown. A digest of the protocol:
as §1

Another assay deals with T10, ETV7 (Homo sapiens, UniProt Q9Y603 1-341).
T10 sequence: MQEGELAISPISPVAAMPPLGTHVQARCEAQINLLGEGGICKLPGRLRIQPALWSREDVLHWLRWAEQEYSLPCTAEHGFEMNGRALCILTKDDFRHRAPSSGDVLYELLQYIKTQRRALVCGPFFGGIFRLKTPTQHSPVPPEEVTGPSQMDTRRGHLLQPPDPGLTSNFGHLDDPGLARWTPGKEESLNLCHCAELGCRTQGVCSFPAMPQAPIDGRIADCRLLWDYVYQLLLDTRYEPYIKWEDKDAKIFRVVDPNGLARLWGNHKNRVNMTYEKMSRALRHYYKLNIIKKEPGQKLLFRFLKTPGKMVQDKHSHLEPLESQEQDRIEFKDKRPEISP
As to conditions: protein: recombinant; tags: N-terminal GST; dsDNA, one strand shown. An outline of the steps: as §1

A further assay concerns the target T11, ELF5 (Homo sapiens, UniProt Q9UKW6-2 1-255).
T11 sequence: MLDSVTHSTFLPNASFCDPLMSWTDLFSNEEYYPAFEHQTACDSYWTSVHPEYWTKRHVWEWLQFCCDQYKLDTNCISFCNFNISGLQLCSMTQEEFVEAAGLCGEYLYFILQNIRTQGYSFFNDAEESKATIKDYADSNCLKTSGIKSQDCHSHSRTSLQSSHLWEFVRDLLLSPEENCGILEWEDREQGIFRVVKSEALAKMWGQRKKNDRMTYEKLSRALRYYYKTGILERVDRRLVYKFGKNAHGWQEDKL
As to conditions: protein: recombinant; tags: N-terminal GST; dsDNA, one strand shown. An outline of the steps: as §1

The target in a further assay is T12, ETV3 (Homo sapiens, UniProt P41162-2 1-143).
T12 sequence: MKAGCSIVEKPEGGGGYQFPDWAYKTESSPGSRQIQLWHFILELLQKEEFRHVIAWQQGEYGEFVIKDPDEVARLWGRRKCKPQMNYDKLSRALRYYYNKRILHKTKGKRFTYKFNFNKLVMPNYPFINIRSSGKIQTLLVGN
The note with it: protein: recombinant; tags: N-terminal GST; dsDNA, one strand shown. A digest of the protocol:
as §1

The next assay concerns the target ETV6 (Homo sapiens, UniProt P41212 1-452). As to conditions: protein: recombinant; tags: N-terminal GST; dsDNA, one strand shown. An outline of the steps: as §1

Chain of ETV5 (P41161 whole entry): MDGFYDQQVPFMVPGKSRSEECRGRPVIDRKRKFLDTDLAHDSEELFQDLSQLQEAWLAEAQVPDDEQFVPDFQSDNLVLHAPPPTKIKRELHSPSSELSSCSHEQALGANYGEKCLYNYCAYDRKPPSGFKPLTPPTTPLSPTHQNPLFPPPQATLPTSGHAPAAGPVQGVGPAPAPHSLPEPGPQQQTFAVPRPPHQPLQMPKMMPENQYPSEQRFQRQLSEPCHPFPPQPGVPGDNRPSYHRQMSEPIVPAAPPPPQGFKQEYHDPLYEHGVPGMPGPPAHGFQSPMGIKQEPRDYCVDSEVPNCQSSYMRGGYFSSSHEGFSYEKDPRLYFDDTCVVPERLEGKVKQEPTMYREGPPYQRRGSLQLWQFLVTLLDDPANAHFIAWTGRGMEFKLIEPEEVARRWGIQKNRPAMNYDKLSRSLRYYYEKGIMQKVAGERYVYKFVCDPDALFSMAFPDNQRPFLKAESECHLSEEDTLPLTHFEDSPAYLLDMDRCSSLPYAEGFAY
Chain of ETV6 (P41212 whole entry): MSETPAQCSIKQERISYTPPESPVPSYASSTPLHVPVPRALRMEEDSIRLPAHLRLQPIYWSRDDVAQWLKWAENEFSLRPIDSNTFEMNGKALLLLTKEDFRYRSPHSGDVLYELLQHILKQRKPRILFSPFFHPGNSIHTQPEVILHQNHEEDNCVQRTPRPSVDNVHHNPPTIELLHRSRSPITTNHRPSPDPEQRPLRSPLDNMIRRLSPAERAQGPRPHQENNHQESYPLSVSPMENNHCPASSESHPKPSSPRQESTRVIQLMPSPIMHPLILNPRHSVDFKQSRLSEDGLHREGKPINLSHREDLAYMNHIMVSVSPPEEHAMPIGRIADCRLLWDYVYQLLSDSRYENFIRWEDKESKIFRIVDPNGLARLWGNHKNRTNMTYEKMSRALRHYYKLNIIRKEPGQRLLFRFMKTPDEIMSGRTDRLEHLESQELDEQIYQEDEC
Chain of CRX (O43186 whole entry): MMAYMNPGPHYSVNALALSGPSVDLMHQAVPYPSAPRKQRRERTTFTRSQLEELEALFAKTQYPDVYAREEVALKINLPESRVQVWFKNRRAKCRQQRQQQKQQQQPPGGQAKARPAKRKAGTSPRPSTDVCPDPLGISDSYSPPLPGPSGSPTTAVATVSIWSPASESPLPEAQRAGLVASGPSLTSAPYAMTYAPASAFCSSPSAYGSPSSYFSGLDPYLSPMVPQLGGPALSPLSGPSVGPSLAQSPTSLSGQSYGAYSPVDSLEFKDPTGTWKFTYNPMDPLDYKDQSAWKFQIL

As for ATGACG, the binding signal is 1.32 fold enrichment (6-mer frequency, TF over GST control) in the assay with FEV; 1.4 fold enrichment (6-mer frequency, TF over GST control) with ETV5; 1.13 fold enrichment (6-mer frequency, TF over GST control) with HSF1; 1.18 fold enrichment (6-mer frequency, TF over GST control) in the assay with SPIC; 1.39 fold enrichment (6-mer frequency, TF over GST control) with ELF4; 1.47 fold enrichment (6-mer frequency, TF over GST control) with ELK4. Also, the binding signal was 1.25 fold enrichment (6-mer frequency, TF over GST control) with ETV2; 1.3 fold enrichment (6-mer frequency, TF over GST control) in the assay with ELF3; 1.11 fold enrichment (6-mer frequency, TF over GST control) with CRX; 1.3 fold enrichment (6-mer frequency, TF over GST control) with ETV1; 1.39 fold enrichment (6-mer frequency, TF over GST control) with ERF; 1.34 fold enrichment (6-mer frequency, TF over GST control) with ETV3L. In addition, the binding signal in the assay with ETS2 was 1.26 fold enrichment (6-mer frequency, TF over GST control); in the assay with SPDEF it was 1.45 fold enrichment (6-mer frequency, TF over GST control); with ETV7, 1.16 fold enrichment (6-mer frequency, TF over GST control); in the assay with ELF5, 1.44 fold enrichment (6-mer frequency, TF over GST control); with ETV3, 1.2 fold enrichment (6-mer frequency, TF over GST control); with ETV6 it was 1.28 fold enrichment (6-mer frequency, TF over GST control).
